Hits are enriched below; roughly 12% of the tested compounds scored in any of these assays.
HP1b binding inh – blocks HP1-beta chromodomain binding to methylated histone tails; P83916; AlphaScreen HP1-beta / biotin-H3K9me3 peptide binding; Potency, µM (highest dose often 114 µM), for inactives: top-dose activity change, negative = inhibition, usual class: inhibitors; 0.56% of 390,000 active; note: nearly all actives have a fitted effect of over 70% in size
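HP1-beta protein (50 nM final) preincubated 30 min at room temperature with biotinylated H3(1-18)K9me3 peptide (50 nM) in PBS pH 7.4, 0.01% Tween-20, then compound added for 30 min. AlphaScreen streptavidin donor/nickel chelate acceptor beads (10 ug/mL final), 30 min dark, luminescence read.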
JMJD2A Tudor – blocks the human JMJD2A Tudor domain; O75164; Potency, µM (top dose mostly 114 µM), inactives show at the top dose activity change, negative = inhibition, hits mostly inhibitors; AlphaScreen JMJD2A-Tudor / H3K4me3 peptide binding; 4.4% of 390,000 active; AID 504339; note: % is set by controls: 0 for no effect and ±100 for the full control effect; nearly all actives have a fitted effect of over 50% in size
Target sequence (O75164 whole entry, looked up, the tested form may be a part): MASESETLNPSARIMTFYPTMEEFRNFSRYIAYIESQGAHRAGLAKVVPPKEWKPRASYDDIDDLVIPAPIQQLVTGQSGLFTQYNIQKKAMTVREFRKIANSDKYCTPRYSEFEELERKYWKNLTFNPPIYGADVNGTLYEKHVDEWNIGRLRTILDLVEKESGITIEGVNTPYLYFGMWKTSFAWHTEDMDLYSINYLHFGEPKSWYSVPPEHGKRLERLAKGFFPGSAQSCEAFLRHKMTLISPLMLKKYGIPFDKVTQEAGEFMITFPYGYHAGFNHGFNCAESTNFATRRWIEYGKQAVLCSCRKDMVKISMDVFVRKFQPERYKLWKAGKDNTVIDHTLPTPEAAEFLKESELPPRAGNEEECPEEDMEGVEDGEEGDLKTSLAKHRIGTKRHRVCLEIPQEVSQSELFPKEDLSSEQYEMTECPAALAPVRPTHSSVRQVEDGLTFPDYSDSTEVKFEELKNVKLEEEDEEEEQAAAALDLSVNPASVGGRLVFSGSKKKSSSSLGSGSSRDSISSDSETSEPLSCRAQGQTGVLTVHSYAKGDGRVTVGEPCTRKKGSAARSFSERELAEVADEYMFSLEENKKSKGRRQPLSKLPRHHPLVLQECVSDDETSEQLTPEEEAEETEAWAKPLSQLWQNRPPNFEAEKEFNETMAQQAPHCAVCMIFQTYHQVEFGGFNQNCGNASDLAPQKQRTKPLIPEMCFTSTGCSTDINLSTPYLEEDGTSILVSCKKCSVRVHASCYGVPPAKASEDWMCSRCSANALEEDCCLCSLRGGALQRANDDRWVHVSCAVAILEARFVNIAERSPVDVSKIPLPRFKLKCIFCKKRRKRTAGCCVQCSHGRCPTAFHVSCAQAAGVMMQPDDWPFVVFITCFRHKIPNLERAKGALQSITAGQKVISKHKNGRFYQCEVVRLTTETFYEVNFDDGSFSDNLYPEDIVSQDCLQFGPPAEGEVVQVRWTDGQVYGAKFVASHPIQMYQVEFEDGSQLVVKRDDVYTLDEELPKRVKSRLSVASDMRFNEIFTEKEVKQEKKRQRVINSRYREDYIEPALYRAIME
Sfp inh – blocks B. subtilis Sfp PPTase activity. Q9F4F7. Potency, µM, for inactives: largest response in the series, negative = inhibition, most hits filed as inhibitors. 3.5% of 310,000 active. Biochemical Sfp PPTase activity, qHTS;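 note: the enzyme is Sfp with the accession as filed and its product quenches rhodamine fluorescence; 0% = enzyme reaction without inhibitor and -100% = no enzyme wells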
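Step 1, compound plus 15 nM Sfp-PPTase, 15 min, room temperature. Step 2, add rhodamine-CoA (5 uM) and BHQ-2-YbbR (12.5 uM). Step 3, read 525/598 nm fluorescence at 0 and 30 min.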
G9a inh – inhibitors of human histone lysine methyltransferase G9a | G9a H3K9 monomethylation, AlphaScreen, 2 h | Potency, µM (top dose mostly 102 µM), for inactives: top-dose activity, negative = inhibition, most hits filed as inhibitors | Q96KQ7 | 8.8% of 350,000 active; note: % is set by controls: 0 for no effect and ±100 for the full control effect; nearly all actives have a fitted effect of over 75% in size
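Methyltransferase reactions run at room temperature for 2 h (20 nM enzyme, 500 nM biotin-H3K9 peptide, 20 uM SAM) after a 15 min compound preincubation; product detected by AlphaScreen beads and anti-H3K9me1 antibody.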
TDP1 inh – blocks human tyrosyl-DNA phosphodiesterase 1; recombinant TDP1, AlphaScreen DNA substrate cleavage; Potency, µM (titrated, usually from 130 µM), for inactives: at the highest dose activity change, negative = inhibition, actives largely listed as inhibitors; 0.28% of 350,000 active; note: % is set by controls: 0 for no effect and ±100 for the full control effect; nearly all actives have a fitted effect of over 40% in size
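Signal: AlphaScreen proximity between streptavidin donor and anti-FITC acceptor beads on intact substrate. Reaction: Tdp1 1 nM, substrate 15 nM final, 5 min RT after 15 min compound preincubation.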
BAZ2B inh – blocks human BAZ2B | Q9UIF8 | AlphaScreen BAZ2B-H3K14Ac peptide displacement | Potency, µM (doses to about 114 µM), for the others: at the highest dose activity change, negative = inhibition, actives largely listed as inhibitors | 4.4% of 360,000 active | AID 504333; note: % is set by controls: 0 for no effect and ±100 for the full control effect; nearly all actives have a fitted effect of over 60% in size
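Inhibition is scored as reduced AlphaScreen emission. The BAZ2B/b-H3(5-23)K14Ac complex (50 nM each) in PBS pH 7.4, 0.01% Tween-20 meets compound (up to 110 uM) for 30 min at RT before bead addition.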
* marks the source's active call; other numbers are inactive results; u = inconclusive; x = not tested or not shown; [ ] = another dose, or the depositor's remark. Calls come from the whole dose curve; as a rule, active = well fitted curve in the direction sought with a large enough effect; inconclusive = small, poorly fitted or top-dose-only effect, or another doubt; inactive = no such curve, though single readings can be large; an effect the other way counts as inactive or inconclusive. Potency is the fitted concentration of half-maximal effect.

SMILES	HP1b binding inh	JMJD2A Tudor	Sfp inh	G9a inh	TDP1 inh	BAZ2B inh
CCCC[C@@H]1C[C@H]1C(NC(=O)c1ccccc1)c1ccc(C(=O)OC)cc1 (stereo not given in full)	x	x	9%	x	6%	x
Cc1sc(NC(=O)c2ccco2)nc1-c1ccc2c(c1)CC(C)N2C(=O)C1CC1 (stereo not given)	u	-26%	-18%	45µM*	4%	-4%
COc1ccc(/C=N/NC(=O)c2ccc3c(c2)OCO3)cc1	26%	-11%	-4%	79µM*	x	u
O=C(CSc1n[nH]c(-c2ccccc2)n1)NC(=O)NCc1ccco1	9%	-35%	-8%	50µM*	-4%	u
O=C(CN1C(=O)/C(=C/c2ccccc2F)Sc2ccccc21)NCCCN1CCOCC1	4%	-32%	5%	-12%	6%	-38%
CCOC(=O)c1cccc(NC(=O)c2cc3cc4ccc(C)cc4nc3s2)c1	-13%	u	x	13µM*	0%	-12%
Cc1ccc(CC(=O)NNC(=O)c2ccncc2)cc1C	u	-36%	x	4.5µM*	0%	-9%
CCn1c(C(=O)N2CCC(C(=O)NCCc3ccccc3)CC2)cc2sccc21	24%	-8%	x	u	-5%	1%
CN(C)c1ccc(-c2cc(NCc3cccnc3)ncn2)cc1	x	x	-3%	x	4%	x
CCCN1C=CC(=C/C=C(\C#N)C(=O)OCC)C=C1	x	x	-1%	u	4%	50µM*
Cc1ccc(C(=O)Nc2ccccc2C(=O)NC(Cc2c[nH]c3ccccc23)C(=O)O)cc1 (stereo not given)	-24%	-23%	-1%	23%[12.7 µM]	6%	79µM*
CCOc1ccc2nc(N3CCC(C(=O)Nc4ccccc4CC)CC3)sc2c1	35%	-11%	x	-4%[59 µM]	3%	-1%
COc1ccc(C(C[N+](=O)[O-])c2c(-c3ccccc3)cc3ccccn23)c(OC)c1 (stereo not given)	0%	u	45µM*	10µM*	-7%	79µM*
CC(C(=O)Nc1ccc(N(C)C)cc1)N1C(=O)c2ccccc2S1(=O)=O (stereo not given)	u	45µM*	x	14µM*	x	u
Cc1ccc(N2CC(C(=O)OCC(=O)Nc3ccc(F)cc3F)CC2=O)cc1 (stereo not given)	27%	-8%	x	19%[2.33 µM]	-1%[56.1 µM]	9%
CCOC(=O)Cc1nn2c(=O)cc(C)nc2s1	6%	-11%	3%	3%[12.7 µM]	0%	79µM*
COc1ccccc1CNc1nc(C)c(C(C)=O)s1	-19%	-23%	u	11µM*	14%	u
Cc1cc(C(=O)NNC(=O)CCCCC(=O)NNC(=O)c2cc(C)[nH]n2)n[nH]1	26%	-15%	79µM*	4µM*	1%	7%
O=C(c1cccs1)N1CCN(C/C=C/c2ccccc2)CC1	22%	-8%	1%	-2%[2.33 µM]	5%	-1%
CCS(=O)(=O)Nc1cc(-c2cn3ccc(C)cc3n2)ccc1C	29%	-20%	x	-15%[59 µM]	7%	-26%
Cc1ccc(CN(C)C(=O)C2CCC(=O)N(C3CCCCCC3)C2)cc1 (stereo not given)	31%	-4%	6%	1%	4%	-24%
COc1cc(C2Nc3ccccc3NC3=C2C(=O)CC(C)(C)C3)cc(OC)c1OC(C)=O (stereo not given)	25%	-20%	12%	50µM*	x	6%
COc1ccccc1N1CCN(C(=O)c2cc3c(C)nc4ccccc4c3o2)CC1	24%	-33%	-12%	50µM*	7%	u
O=C(OCCN1CCCCC1)c1cccc(Cl)c1	21%	-14%	-3%	12%	5%	2%

Assay outcomes (PubChem BioAssay)
